Measurements published in PubChem BioAssay (Tox21).
Records with an inconclusive call do not appear. Activity calls are given as the source filed them. Unless noted, calls come from the whole dose curve; as a rule, active = well fitted curve in the direction sought with a large enough effect in the repeat runs; inconclusive = weak or mixed curves; inactive = no such curve, though single readings can be large; an effect the other way counts as inactive or inconclusive.

Tests used:
[1] = qHTS assay for small molecule agonists of the p53 signaling pathway (AID 651631; calls by dose curve; note: nearly all actives have a fitted effect of over 15% in size); settings: HCT-116 p53RE-bla reporter, beta-lactamase FRET ratio, 16 h; series mostly up to 73.3 µM
How it was run: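 Testing took place in human colorectal HCT-116 cells with stable p53RE-driven beta-lactamase. After 16 h of compound exposure at 37 °C, a FRET substrate was added and fluorescence recorded 2 h later.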

[2] = qHTS assay for small molecule agonists of the p53 signaling pathway - cell viability (AID 651633; calls by dose curve; note: nearly all actives have a fitted effect of over 30% in size); settings: p53RE-bla HCT-116 viability, ATP luminescence, 16 h; series mostly up to 83.3 µM
How it was run: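 p53RE-bla cells were treated with compound for 16 hours at 37 C. Cytotoxicity was then measured as CellTiter-Glo luminescence after 30 min at room temperature.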

[3] = qHTS assay for small molecules that induce genotoxicity in human embryonic kidney cells expressing luciferase-tagged ATAD5 - cell viability (AID 651634; calls by dose curve; note: nearly all actives have a fitted effect of over 25% in size); settings: HEK293T ATAD5-luc cells viability, CellTiter-Fluor, 15.5 h; series mostly up to 83.3 µM
How it was run: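 Cytotoxicity counterscreen in HEK293T cells bearing an ATAD5-luciferase reporter: live-cell protease activity measured by CellTiter-Fluor fluorescence after 15.5 hr compound exposure.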

[4] = qHTS assay for small molecule disruptors of the mitochondrial membrane potential - cell viability (AID 720634; calls by dose curve;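 note: human HepG2 liver cancer cells; nearly all actives have a fitted effect of over 20% in size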); settings: HepG2 viability, ATP luminescence (CellTiter-Glo), 1 h; series mostly up to 83.2 µM
How it was run: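 After overnight attachment at 37 C, HepG2 cells received compound or DMSO vehicle for 1 hr. Viability is then taken from ATP-driven luminescence following a 30 min room-temperature CellTiter-Glo step.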

[5] = qHTS assay for small molecule disruptors of the mitochondrial membrane potential (AID 720635); settings: HepG2 mitochondrial membrane potential, Mito-MPS dye ratio; series mostly up to 83.2 µM; note: potency is the fitted concentration of half-maximal effect
How it was run: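 HepG2 cells exposed to compound 1 hr at 37C, then Mito-MPS dye 30 min. Ratio read of aggregate (540/590 nm) versus monomer (490/535 nm) fluorescence.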

[6] = qHTS assay to test for compound auto fluorescence at 590 nm (red) in HepG2 cells (AID 720674); settings: HepG2 autofluorescence, red 540/590 nm, 1 h; series mostly up to 91.3 µM
How it was run: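 HepG2 cells, 2,000 per well in MEM with 10% FBS, attached overnight at 37 C, then got 23 nL compound or DMSO. After 1 hr at 37 C, 5% CO2, red fluorescence was read at 540/590 nm against Rose Bengal sodium as reference.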

[7] = qHTS assay to test for compound auto fluorescence at 535 nm (green) in HepG2 cells (AID 720675); settings: green autofluorescence 485/535 nm, 1 h; series mostly up to 91.3 µM
[8] = qHTS assay to test for compound auto fluorescence at 460 nm (blue) in HEK293 cells (AID 720678); settings: blue autofluorescence 405/460 nm; series mostly up to 91.3 µM
How it was run: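 Auto fluorescence in the blue band was quantified as triamterene equivalency. HEK293 cells were seeded at 2,000/well, dosed after a 4-5 hr attachment, and kept overnight at 37C before the 405/460 nm reading.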

[9] = qHTS assay to test for compound auto fluorescence at 590 nm (red) in HEK293 cells (AID 720679); settings: red autofluorescence 540/590 nm; series mostly up to 91.3 µM
How it was run: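 Autofluorescence equivalency to Rose Bengal sodium, 540/590nm, in HEK293 cells exposed overnight to 23 nL compound per well.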

[10] = qHTS assay for small molecules that induce genotoxicity in human embryonic kidney cells expressing luciferase-tagged ATAD5 (AID 651632); settings: HEK293T ATAD5-luciferase induction, 16 h; series mostly up to 83.3 µM; note: nearly all actives have a fitted effect of over 15% in size
How it was run: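 Increased luciferase signal from ATAD5-tagged reporter cells indicates DNA-damage-driven ATAD5 induction. HEK293T cells are treated for 16 hr at 37C before detection with Amplite.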
% is set by controls: 0 for no effect and ±100 for the full control effect.

c1ccc2nccnc2c1
inactive: outcome [1] | outcome [2] | Potency [3] | outcome [4] | Potency [5] | outcome [6] | outcome [7] | outcome [8] | outcome [9]

C=C(C)C1CCC(C)(O)CC1 (stereo not drawn)
inactive: outcome [1] | Potency [3] | outcome [4] | Potency [5] | outcome [6] | outcome [7] | outcome [8]

Oc1cn2c(n1)Nc1ccc(Cl)c(Cl)c1C2
inactive: outcome [1] | Potency [10] | Potency [3] | outcome [4] | Potency [5] | outcome [6] | outcome [7] | outcome [8] | outcome [9]

C=C1CC/C=C(\C)CC[C@@H]2[C@@H]1CC2(C)C
inactive: outcome [1] | outcome [2] | Potency [3] | outcome [4] | outcome [6] | outcome [7] | outcome [8] | outcome [9]

CC(=O)c1sc(C)nc1C
inactive: outcome [1] | outcome [2] | Potency [3] | outcome [4] | Potency [5] | outcome [6] | outcome [7] | outcome [8] | outcome [9]

CC1(CO)CN(c2ccccc2)NC1=O (stereo not drawn)
inactive: outcome [1] | outcome [2] | Potency [3] | outcome [4] | Potency [5] | outcome [6] | outcome [7] | outcome [8] | outcome [9]

CCOCCOCCOCC
inactive: outcome [1] | outcome [2] | Potency [3] | outcome [6] | outcome [7] | outcome [8] | outcome [9]

O=C1CCCC(=O)O1
inactive: outcome [1] | Potency [10] | Potency [3] | outcome [4] | Potency [5] | outcome [6] | outcome [7] | outcome [8] | outcome [9]

CC(C)CC(=O)O
inactive: outcome [1] | outcome [2] | Potency [3] | outcome [4] | Potency [5] | outcome [6] | outcome [7] | outcome [8]

COc1cc(C(=S)N2CCOCC2)cc(OC)c1OC
inactive: outcome [1] | Potency [3] | outcome [4] | Potency [5] | outcome [6] | outcome [7] | outcome [8] | outcome [9]

Cc1cccc2nccnc12
inactive: outcome [1] | outcome [2] | Potency [3] | outcome [4] | outcome [6] | outcome [7] | outcome [8] | outcome [9]

CCNC(=O)C1CC(C)CCC1C(C)C (stereo not drawn)
inactive: Potency [10] | outcome [2] | Potency [3] | outcome [4] | outcome [6] | outcome [7] | outcome [8] | outcome [9]

NNc1nnc(NN)c2ccccc12
inactive: Potency [10] | outcome [2] | Potency [3] | outcome [4] | outcome [6] | outcome [7] | outcome [8] | outcome [9]

CCCN1C[C@H](CSC)C[C@@H]2c3cccc4[nH]cc(c34)C[C@H]21
inactive: Potency [10] | outcome [2] | Potency [3] | outcome [4] | Potency [5] | outcome [6] | outcome [7] | outcome [8] | outcome [9]

CCCCCCCCSCC
inactive: Potency [10] | outcome [2] | Potency [3] | outcome [4] | outcome [6] | outcome [7] | outcome [8] | outcome [9]

O=C(O)CCSSCCC(=O)O
inactive: Potency [10] | outcome [2] | Potency [3] | outcome [4] | outcome [6] | outcome [7] | outcome [8] | outcome [9]

CCOC(=O)/C=C/c1ccccc1
inactive: Potency [10] | outcome [2] | Potency [3] | outcome [4] | Potency [5] | outcome [6] | outcome [7] | outcome [8] | outcome [9]

C[C@@H](O)[C@H]1C(=O)N2C(C(=O)O)=C(SCCN=CN)C[C@H]12
inactive: Potency [10] | outcome [2] | Potency [3] | outcome [4] | Potency [5] | fluorescence, relative to Rose Bengal [6] -0.493% [at 18.6 µM] | fluorescence, % of fluorescein control [7] -0.19% [at 18.6 µM] | fluorescence, % of triamterene [8] 1.22% [at 18.6 µM] | fluorescence, % of fluorescent control [9] 0.0064% [at 18.6 µM]

CC(C)C[C@H](NC(=O)CNC(=O)[C@H](Cc1ccc(O)cc1)NC(=O)[C@H](CO)NC(=O)[C@H](Cc1c[nH]c2ccccc12)NC(=O)[C@H](Cc1cnc[nH]1)NC(=O)[C@@H]1CCC(=O)N1)C(=O)N[C@@H](CCCN=C(N)N)C(=O)N1CCC[C@H]1C(=O)NCC(N)=O (stereo in doubt)
inactive: Potency [10] | outcome [2] | Potency [3] | outcome [4] | Potency [5] | outcome [6] | outcome [7] | outcome [8] | outcome [9]

COC(=O)C1CC(=O)C(C(=O)OC)CC1=O (stereo not drawn)
inactive: activation [10] 2.21% [at 8.08 µM] | activity change, negative = cytotoxicity [2] 20.9% [at 8.08 µM] | activity, negative = cytotoxicity [3] 31.1% [at 8.08 µM] | activity change, negative = cytotoxicity [4] 10.5% [at 8.08 µM] | fluorescence, relative to Rose Bengal [6] 0.406% [at 3.72 µM] | fluorescence, % of fluorescein control [7] 0.0015% [at 3.72 µM] | fluorescence, % of triamterene [8] 1.94% [at 3.72 µM] | fluorescence, % of fluorescent control [9] 0.169% [at 3.72 µM]

CC(=O)NCc1c(I)c(NC(C)=O)c(I)c(C(=O)O)c1I
inactive: Potency [10] | outcome [2] | Potency [3] | outcome [4] | Potency [5] | outcome [6] | outcome [7] | outcome [8]

CCCC/C=C\CCCCCCCCCC=O
inactive: Potency [10] | outcome [2] | Potency [3] | outcome [4] | Potency [5] | outcome [6] | outcome [7] | outcome [8] | outcome [9]

CC(C)OC(=O)CCCCC(=O)OC(C)C
inactive: Potency [10] | outcome [2] | Potency [3] | outcome [4] | outcome [6] | outcome [7] | outcome [8] | outcome [9]
active: Potency [5] 54.6 µM

O=C(CCN1CCN(CCO)CC1)N1c2ccccc2Sc2ccc(C(F)(F)F)cc21
inactive: Potency [10] | outcome [2] | Potency [3] | outcome [4] | outcome [6] | outcome [7] | outcome [8]

CC(CO)c1ccccc1 (stereo not drawn)
inactive: Potency [10] | outcome [2] | Potency [3] | outcome [4] | Potency [5] | outcome [6] | outcome [8]

Cc1nc2n(c(=O)c1CCN1CCC(c3noc4cc(F)ccc34)CC1)CCC[C@H]2O
inactive: Potency [10] | outcome [2] | Potency [3] | outcome [4] | Potency [5] | outcome [6] | outcome [8] | outcome [9]

O=S(=O)(O)c1cc(O)c2ccc(Nc3ccccc3)cc2c1
inactive: Potency [10] | outcome [2] | Potency [3] | outcome [4] | outcome [6] | outcome [7] | outcome [8] | outcome [9]
